Experimental data: PubChem BioAssay (Tox21)
Inconclusive results are not listed. Where a call stands in place of a potency, no number is given. The source made the active and inactive calls. The call rests on the fitted dose curve; in most records, active means well fitted cell-killing curve with a large enough effect in the repeat runs; inconclusive means weak or mixed curves, or effect the other way; inactive means flat fitted curve, though single readings scatter.

Test: qHTS assay to identify small molecule antagonists of the retinoid acid receptor (RAR) signaling pathway - cell viability counter screen (AID 1159551); further: nearly all actives have a fitted effect of over 35% in size
Details: C3RL4 cells viability, ATP luminescence (CellTiter-Glo), 6 h; series mostly up to 92.4 µM
Description: U.S. Tox21 Program National Center for Advancing Translational Sciences [NCATS] NIH Chemical Genomics Center [NCGC] U.S. Environmental Protection Agency [EPA] National Institutes of Environmental Health Sciences [NIEHS] National Toxicology Program [NTP] U.S. Food and Drug Administration [FDA] Tox21 Assay Overview: All-trans Retinoic acid (atRA) is the potent natural metabolite of retinol and plays an important role in normal embryonic development and maintenance of cellular phenotype in adult animals. atRA is the activating ligand for the retinoic acid receptors (RARs) which form heterodimers with retinoid X receptors (RXRs) on the retinoic acid response element (RARE). Through activation of the RAR/RXRs nuclear receptors, atRA regulates the transcription of a large number of protein-coding genes and regulatory RNAs. Intracellular levels of atRA are controlled by the retinol signaling pathway (RSP) that regulates the biosynthesis and catabolism of atRA to maintain physiological levels. Chemicals that interfere with the RSP can cause abnormal intracellular levels of atRA and therefore are potential developmental toxicants. To assess compounds for the potential adverse effect on embryonic development through interfering with retinol signaling, a cell-based RARE luciferase reporter gene assay was used. C3RL4 cell line (OARSA/CFSAN/FDA, Laurel, MD) was used to screen Tox21 10K compound library for identifying inhibitors of the RSP. Also cytotoxicity was assessed by determining the viability of cells based on the quantitation of ATP.
Tox21 Assay Protocol Summary: C3RL4 cells were seeded at 1,000/well in 4 uL of assay medium into white solid 1,536-well tissue culture plates (Greiner Bio-One North America Inc. Monroe, NC) using a Multidrop Combi (Thermo Scientific, Waltham, MA) dispenser. After incubation at 37 C and 5% CO2 for an overnight, 23 nL of compounds dissolved in DMSO, positive control or DMSO only were transferred by a Pintool station (Kalypsys, San Diego, CA). One ul of 1 uM (final concentration) of Retinol was added right after the compound addition by using a Flying Reagent Dispenser (FRD) (Aurora Discovery, San Diego, CA). After 6 hr incubation at 37 C and 5% CO2, 5 uL of CellTiter-Glo reagent (Promega Corporation, Madison, WI) was added to each assay plate using an FRD. Luminescence was quantified on a ViewLux plate reader (PerkinElmer, Waltham, MA) after 30 min incubation at room temperature.

Structure (SMILES)	Potency	activity change, negative = cytotoxicity
CN(C)CC/C=C1\c2ccccc2COc2ccccc21	inactive	
COCCO	inactive	
NC(N)=N/N=C/c1c(Cl)cccc1Cl	inactive	
N#CCc1cccc(C(F)(F)F)c1	inactive	
N#Cc1cc2ccccc2c2ccccc12	inactive	
COc1ccccc1OC(=O)Oc1ccccc1OC	inactive	
CCCCCOC(=O)COc1cc(N2C(=O)C3=C(CCCC3)C2=O)c(F)cc1Cl	inactive	
Cn1sccc1=O	inactive	
CC[C@H](C)[C@@H](C(=O)O)n1sc2ccccc2c1=O	inactive	
CCCCCCCCCCCCCCCC(=O)OC/C=C(C)/C=C/C=C(C)/C=C/C1=C(C)CCCC1(C)C	inactive	
CN1CCC[C@@H]1c1cccnc1	inactive	
Oc1ccc(Sc2ccc(O)cc2)cc1	inactive	
CC1=CC(=O)/C(=C(/C)O)C(=O)O1	inactive	
CCN(CC)CCNC(C(=O)OCCC(C)C)c1ccccc1 (stereo not given)	inactive	
CN1CCC(OC(c2ccccc2)c2ccccc2)CC1	inactive	
CCC(=O)OC(C)(C)C1CC=C(C)CC1 (stereo not given)	inactive	
C=CC[N+]1([C@H]2C[C@H]3[C@@H]4CC[C@H]5C[C@H](OC(C)=O)[C@@H](N6CCCCC6)C[C@]5(C)[C@H]4CC[C@]3(C)[C@H]2OC(=O)CC)CCCCC1	inactive	
Cc1cc(NC(=O)C(=O)O)cc(C)c1Oc1ccc(O)c2c1CCC2	inactive	
O=S1(=O)N=C(O)c2ccccc21	inactive	
C=Cc1c(C)c2cc3[nH]c(cc4nc(cc5nc(cc1[nH]2)C(C)=C5CCC(=O)O)C(CCC(=O)O)=C4C)c(C)c3C=C	inactive	

Structure (SMILES)	Potency	activity change, negative = cytotoxicity
CCc1nn(C2CCCCC2)c2cc(C3(C#N)CCC(C(=O)O)CC3)ccc12 (stereo not given)	inactive	
Cc1ccc(C(C)c2ccc(C)c(C)c2)cc1C	inactive	
O=C(O)Cc1sc(-c2ccccc2)nc1-c1ccc(Cl)cc1	inactive	
CCN1CCC[C@H]1CNC(=O)c1c(OC)ccc(Br)c1OC	inactive	
O=C(c1ccccc1)c1ccc2n1CCC2C(=O)O (stereo not given)	inactive	
OCC1CC2CC1C1CCC(CO)C21 (stereo not given)	inactive	
CNCC[C@@H](Oc1ccccc1C)c1ccccc1	inactive	
N[C@H]1C(O)O[C@H](CO)[C@H](O)[C@@H]1O (stereo not given in full)	inactive	
Cc1occc1S	inactive	
Oc1ccc2c(c1)OCO2	inactive	
O=C(NS(=O)(=O)/C=C/c1cccs1)c1ccc(F)cc1Br	inactive	
CN(C)CCCOc1nn(Cc2ccccc2)c2ccccc12	inactive	
CC(C)=CCCC(C)CC=O (stereo not given)	inactive	
Cc1cccc(Oc2ccccc2)c1	inactive	
FC(F)(F)C(F)(F)C(F)(F)C(F)(F)C(F)(F)C(F)(F)CCI	inactive	
CCOc1ccc2[nH]cc(C(=O)NCc3ccccc3)c(=O)c2n1	inactive	
CC(C(=O)O)c1ccc(-c2ccccc2)c(F)c1 (stereo not given)	inactive	
CCOC(=O)C1=C(C)NC(C)=C(C(=O)OC)C1c1cccc([N+](=O)[O-])c1 (stereo not given)	inactive	
CCN(CCO)CCCC(C)Nc1ccnc2cc(Cl)ccc12 (stereo not given)		0.797% [at 8.39 µM] (inactive)
O=C(O)c1cccc(N(Cc2cccnc2)c2ccc(OC(F)F)c(OC(F)F)c2)c1	inactive	
